# Data as given in the supplement of paper PMC7335073.
# In all, about 4,100 sequences were measured (“relative CpG methylation activity (normalised to average over all NNNCGNNN flanks)”: median about 0.94, highest 2% from about 1.9 on). Shown is part of a subset that was picked to be rich in the highest values.
# Molecular target: DNMT3B catalytic domain (mouse) (UniProt O88509)
# Assay: relative CpG methylation activity (normalised to average over all NNNCGNNN flanks) (relative (1 = mean)); higher = more methylation of the central CpG
# Settings: system: in vitro, murine catalytic domain; CpG state: hemimethylated substrate pool; residues: 558-859
# Protocol: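 Deep enzymology: a pool of dsDNA substrates with a central CpG flanked by 10 random nucleotides on each side was methylated by the murine DNMT3A or DNMT3B catalytic domain (0.8 mM SAM, 37 °C, 60 min). Methylation was then read out by hairpin ligation, bisulfite conversion and NGS. Values are the average methylation of each NNNCGNNN context (±3 flanks; the outer flanks are random and averaged over), normalised to the overall mean, so 1 = average activity.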
# Sequence of DNMT3B catalytic domain (mouse) (O88509 558-859): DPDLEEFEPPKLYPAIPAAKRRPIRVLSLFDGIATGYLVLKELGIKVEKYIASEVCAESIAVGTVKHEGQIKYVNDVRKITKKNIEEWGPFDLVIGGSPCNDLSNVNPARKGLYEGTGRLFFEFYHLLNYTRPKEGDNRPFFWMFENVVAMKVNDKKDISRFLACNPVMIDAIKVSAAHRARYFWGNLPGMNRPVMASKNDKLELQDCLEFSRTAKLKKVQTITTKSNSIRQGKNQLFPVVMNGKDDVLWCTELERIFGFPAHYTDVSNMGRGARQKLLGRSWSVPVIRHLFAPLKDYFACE
row,Sequence,relative CpG methylation activity
1,GTACGGTA,1.61
2,GTCCGATC,1.77
3,GTACGGTC,1.87
4,AAGCGCCG,0.713
5,ATACGGGG,1.61
6,GTACGACT,1.46
7,AATCGTTC,0.607
8,TGACGGAT,0.829
9,GTACGGCC,1.9
10,CTTCGAGA,1.95
11,GGACGCGG,0.51
12,TCACGGCG,1.89
13,ACTCGGCC,1.62
14,CTACGGAC,1.64
15,CAACGGCT,1.92
16,TTACGGTC,2.02
17,CTTCGGCG,1.67
18,TCACGATA,1.76
19,TCACGGCC,1.74
20,GTTCGGGC,1.53
21,CTACGGAG,1.52
22,CTACGCTC,1.91
23,CTACGAGA,1.96
24,ACACGCTG,1.11
25,ATACGCCC,1.69

row,Sequence,relative CpG methylation activity
1,TTACGATG,1.53
2,GTACGGCT,1.56
3,AAACGAAA,1.58
4,TACCGGCC,1.52
5,TATCGGCC,2.01
6,GTACGCCT,1.73
7,TGACGCCT,1.11
8,TCCCGTTA,0.532
9,ACGCGCGA,0.411
10,TTCCGGCC,1.67
11,CCTCGGTT,1.13
12,CTACGGTC,1.85
13,TAGCGCCT,0.72
14,CGCCGGTC,1.23
15,CAACGATG,1.43
16,ATACGATT,1.74
17,GTTCGTGA,0.411
18,TTACGGGC,2.03
19,TTACGGCT,1.98
20,AAACGTTA,0.806
21,TATCGGAT,1.18
22,CTACGAAC,1.91
23,AAACGGCC,1.76
24,TTACGGGG,2
25,CTACGATA,1.97

row,Sequence,relative CpG methylation activity
1,AGTCGTCA,0.379
2,ATACGGAG,1.21
3,TAACGATA,1.81
4,GTGCGTCA,0.799
5,CCCCGGCA,1.72
6,ACCCGATT,1.41
7,GTTCGATC,1.3
8,TCACGGCT,1.83
9,ATCCGGCG,1.82
10,TTACGGTA,2.02
11,CCACGATA,1.7
12,TTACGGAA,1.64
13,TTACGAGT,1.74
14,CCCCGGCT,2.05
15,GCACGAGC,1.79
16,GAACGGCA,1.84
17,GTTCGGCA,1.88
18,TTACGGTG,1.52
19,TATCGGCG,1.79
20,TTCCGGTC,2.04
21,ATTCGGCC,2.04
22,GTACGGAC,1.51
23,CAACGCGA,0.965
24,CTTCGAAC,1.98
25,ATACGGTC,1.68

row,Sequence,relative CpG methylation activity
1,CGTCGATA,1.84
2,AGACGGCC,1.71
3,TATCGAGG,1.5
4,GTACGGGA,1.73
5,TTTCGATA,1.81
6,CGACGTAA,0.604
7,CTACGATC,1.92
8,ACACGGCT,1.89
9,CCCCGTTA,0.69
10,CCCCGAGA,1.68
11,GTCCGGGC,1.53
12,ATCCGAGT,1.37
13,CCTCGATT,1.35
14,ATACGGAA,1.32
15,TTACGGTT,1.85
16,AAACGCGC,1.46
17,AAACGGCG,1.68
18,TCACGAGG,1.7
19,GTACGTAC,1.42
20,ATACGGCG,2.11
21,TGTCGCCC,0.734
22,CAACGGCC,1.93
23,CCTCGAAT,1.3
24,AGTCGGCT,1.79
25,ATACGGCA,2.11

row,Sequence,relative CpG methylation activity
1,GACCGCAA,0.281
2,CATCGCGG,0.514
3,TCCCGGGG,1.21
4,GTACGGCG,2.05
5,AAACGAGA,1.9
6,CCCCGAGC,1.93
7,GATCGCTG,0.405
8,CTGCGGAA,0.922
9,ATTCGGCG,1.77
10,TTACGAGC,2.09
11,ATACGATC,2.12
12,TTACGTAC,1.95
13,CTACGAGG,1.68
14,GTTCGGGT,1.37
15,TTACGATT,2.01
16,ATACGGTA,1.64
17,GGTCGATT,1.49
18,CTACGAGT,1.96
19,TTACGGGT,1.83
20,TCGCGGAC,0.818
21,CTACGAAG,1.6
22,CGGCGCTA,0.358
23,TGACGGCA,1.53
24,ATCCGAGC,1.68
25,TCACGAGA,1.96

row,Sequence,relative CpG methylation activity
1,ATACGAAT,1.64
2,TAGCGGTC,1.12
3,TTCCGAGG,1.42
4,CGTCGTGT,0.248
5,AAACGGCA,1.91
6,ATACGTCC,1.54
7,TTACGTCT,1.64
8,CGACGGGG,0.808
9,CTGCGCCA,1.17
10,GCTCGCCC,0.844
11,ACGCGTTC,0.658
12,CATCGCTA,0.882
13,ATCCGAGA,1.4
14,TTCCGGCT,1.61
15,CCTCGCCA,1.05
16,GTACGGAG,1.39
17,TTCCGAGC,1.9
18,CCTCGGCC,1.66
19,AGGCGTGC,0.175
20,ACCCGGAT,0.954
21,GTCCGATG,1.16
22,GACCGTTT,0.177
23,TTTCGGCG,1.79
24,CATCGGCT,1.78
25,CATCGATC,1.81

row,Sequence,relative CpG methylation activity
1,CACCGCGT,0.402
2,ACTCGGCT,1.95
3,GTTCGGCT,1.75
4,CACCGGGT,1.06
5,TTACGATC,2.01
6,AGACGGTA,1.16
7,ATTCGGGC,1.72
8,AGTCGACA,1.24
9,GATCGTTG,0.455
10,CAACGGGA,1.82
11,AGTCGGTG,0.863
12,AGACGGCG,1.94
13,CGACGGCC,1.46
14,CAGCGGTG,0.603
15,ACCCGAGC,1.75
16,TTGCGAAG,0.966
17,GAACGTGC,1.03
18,CCGCGGTC,1.43
19,TGACGAGT,1.21
20,GTTCGTAC,1.18
21,ATTCGAGG,1.29
22,ATCCGTCC,1.35
23,TTCCGATT,1.75
24,TCCCGCCG,0.883
25,AGTCGGCC,1.69

row,Sequence,relative CpG methylation activity
1,TTACGGCC,1.97
2,CTGCGCTG,0.95
3,GGCCGAGC,1.53
4,TGGCGTGT,0.0208
5,GTACGGCA,1.9
6,CCTCGGAC,1.14
7,TTCCGAAC,1.89
8,TTGCGGCC,1.43
9,TCTCGGCC,1.96
10,TACCGTGT,0.198
11,TTACGAAC,1.96
12,GGCCGGGT,0.602
13,ATTCGCGC,0.947
14,CTTCGGCT,1.9
15,GGCCGTGG,0.0382
16,GCACGTGG,0.497
17,TTACGTTG,1.29
18,CTACGAAT,1.56
19,CTCCGAGT,1.99
20,CTACGGCG,2.04
21,TCTCGCGG,0.647
22,TCTCGAGT,1.45
23,TAACGAGA,1.72
24,CCACGATC,1.74
25,GTACGCGT,1.4

row,Sequence,relative CpG methylation activity
1,GCGCGCCA,0.631
2,CTCCGAGA,1.73
3,ACCCGGCT,1.67
4,AGCCGAAA,0.798
5,TCCCGAGC,2.01
6,CGACGGCG,1.93
7,ATACGGGT,1.73
8,GTACGATC,1.73
9,GTGCGCGT,0.649
10,TTGCGGCT,1.95
11,GCACGCTA,0.861
12,GCACGGCA,1.79
13,CTACGATT,1.83
14,CCACGGCG,1.86
15,GTACGGGC,1.63
16,GCTCGATG,1
17,TTCCGAAG,1.32
18,TTCCGGTT,2.2
19,ATTCGAAC,1.69
20,ACGCGTGA,0.523
21,CCACGGGA,1.42
22,TCACGGCA,1.82
23,ACACGGCG,1.6
24,AGTCGGAT,0.542
25,CTACGGCA,2.23

row,Sequence,relative CpG methylation activity
1,GAACGGCG,1.53
2,GTACGATA,1.73
3,CTTCGGCA,1.97
4,CTCCGGTT,1.72
5,TTTCGATC,1.95
6,ATACGAGG,1.72
7,ACGCGTAG,0.632
8,CTCCGGGC,2.05
9,CAGCGACC,0.972
10,CAACGATC,1.94
11,ATTCGTTC,0.876
12,GTCCGTCT,0.827
13,CTACGGGC,1.75
14,GTGCGAAA,1.05
15,GAACGCGG,0.853
16,CATCGTCC,0.944
17,CAACGGGG,1.39
18,CTACGGGT,1.94
19,ACACGGGC,1.54
20,ATTCGGCT,1.69
21,AGGCGATC,1.05
22,TTACGGCG,2.25
23,TCACGCTT,1.36
24,ATACGGAC,1.59
25,GTACGATT,1.75

row,Sequence,relative CpG methylation activity
1,CTACGGCT,2.28
2,GCTCGGGA,1.17
3,ACCCGGTT,1.29
4,AAGCGTGC,0.448
5,TCCCGAGG,1.3
6,AGTCGGCA,2.11
7,TCACGACC,1.17
8,TTACGATA,1.94
9,CATCGGCA,1.83
10,CTACGCTA,1.47
11,TTACGGAC,1.85
12,ATACGAGC,1.87
13,ATTCGAGA,1.83
14,ATCCGGTT,1.46
15,CTCCGGTC,1.8
16,AGTCGATC,1.7
17,CCACGGCT,1.89
18,TCCCGGCT,1.95
19,ATCCGGCC,1.48
20,CTTCGAGG,1.65
21,ACTCGGCA,1.42
22,TTACGTAT,1.19
23,ATACGGGC,1.93
24,AATCGGCC,1.88
25,TGCCGGGG,0.469

row,Sequence,relative CpG methylation activity
1,GTTCGGTC,1.15
2,CCCCGAGG,1.5
3,GTCCGTAT,0.661
4,ATACGATG,1.63
5,GAACGAGA,1.76
6,ATCCGAAC,1.63
7,GCTCGTCA,0.561
8,TTCCGGCG,2.04
9,TTTCGGCA,1.69
10,AGTCGTGG,0.341
11,GCACGGCC,1.77
12,CTCCGAGC,2.06
13,GTGCGGGT,1.3
14,TTACGCCG,1.59
15,GATCGAAC,1.16
16,AAGCGTTC,0.586
17,ACACGGCC,1.94
18,TTACGGGA,1.92
19,TTACGAAA,1.78
20,AGGCGTCT,0.521
21,TCACGAGT,1.49
22,CTACGAGC,2.12
23,TTACGAAT,1.76
24,TTCCGAGT,1.83
25,GATCGATC,1.48

row,Sequence,relative CpG methylation activity
1,ACGCGTTG,0.312
2,TCTCGGCT,1.8
3,CGCCGTAC,0.561
4,TTCCGAAT,1.58
5,ATGCGGAC,0.76
6,CAACGAGA,1.94
7,GTACGGTG,1.48
8,ATGCGGCT,1.55
9,ATACGAGT,1.92
10,GACCGTCT,0.495
11,GTTCGGAC,1.37
12,TTTCGGCT,2.04
13,CAGCGACA,0.777
14,AATCGGCA,1.74
15,TACCGCTG,0.389
16,CAACGAGT,1.47
17,CTACGGTT,1.76
18,CTCCGCGT,0.717
19,TAGCGCCC,0.741
20,TGACGGCG,1.63
21,TATCGCAG,0.473
22,ATACGATA,2.03
23,CTACGGCC,1.96
24,CACCGTAT,0.274
25,AACCGTCC,0.606

row,Sequence,relative CpG methylation activity
1,TATCGGAA,0.708
2,CGCCGTAG,0.147
3,TTTCGGGT,2.02
4,GTTCGCAA,0.436
5,ACGCGTGG,0.317
6,CTACGGTA,1.81
7,GTACGCTC,1.53
8,AGTCGGGT,1.16
9,GGCCGCGC,0.361
10,TAGCGGGG,0.665
11,CAACGGCA,1.74
12,CCACGGCC,1.7
13,GAACGGCC,1.81
14,GACCGGGT,1.03
15,CCTCGAGT,1.5
16,TTCCGATC,2.31
17,CTTCGAAA,1.57
18,TCCCGGCG,1.87
19,AGTCGTCG,0.57
20,ACTCGGCG,1.6
21,TTACGAGG,1.8
22,TTACGTCC,1.93
23,AGGCGCGA,0.281
24,AAGCGTTT,0.413
25,ATACGGGA,1.66
